Assay results as given in ChEMBL document CHEMBL2218924, “A broad activity screen in support of a chemogenomic map for kinase signalling research and drug discovery” (Biochem J, 2013).

What was measured:
[1] = target: T1, Tyrosine-protein kinase Tec (Homo sapiens) (UniProt P42680); settings: at 1 µM
T1 sequence (whole entry): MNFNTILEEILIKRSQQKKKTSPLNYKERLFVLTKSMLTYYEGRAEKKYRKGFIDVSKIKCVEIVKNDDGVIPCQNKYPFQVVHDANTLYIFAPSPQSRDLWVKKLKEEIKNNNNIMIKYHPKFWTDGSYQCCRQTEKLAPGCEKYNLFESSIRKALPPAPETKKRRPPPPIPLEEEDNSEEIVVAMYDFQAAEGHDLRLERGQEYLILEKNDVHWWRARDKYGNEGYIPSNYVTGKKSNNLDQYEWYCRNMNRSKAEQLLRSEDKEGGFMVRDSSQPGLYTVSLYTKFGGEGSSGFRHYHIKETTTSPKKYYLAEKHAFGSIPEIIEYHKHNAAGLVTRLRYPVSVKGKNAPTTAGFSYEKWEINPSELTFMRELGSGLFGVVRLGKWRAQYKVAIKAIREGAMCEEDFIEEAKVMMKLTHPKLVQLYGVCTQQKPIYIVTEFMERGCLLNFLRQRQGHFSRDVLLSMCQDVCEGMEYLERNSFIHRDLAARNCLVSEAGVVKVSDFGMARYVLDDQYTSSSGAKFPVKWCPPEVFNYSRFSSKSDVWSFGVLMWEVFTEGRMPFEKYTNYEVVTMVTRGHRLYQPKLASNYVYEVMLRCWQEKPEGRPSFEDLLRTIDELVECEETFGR

[2] = target: T1, Tyrosine-protein kinase Tec (Homo sapiens); settings: at 10 µM
[3] = target: Angiopoietin-1 receptor (Homo sapiens) (UniProt Q02763); settings: at 1 µM
Angiopoietin-1 receptor (Homo sapiens), sequence (Q02763 whole entry): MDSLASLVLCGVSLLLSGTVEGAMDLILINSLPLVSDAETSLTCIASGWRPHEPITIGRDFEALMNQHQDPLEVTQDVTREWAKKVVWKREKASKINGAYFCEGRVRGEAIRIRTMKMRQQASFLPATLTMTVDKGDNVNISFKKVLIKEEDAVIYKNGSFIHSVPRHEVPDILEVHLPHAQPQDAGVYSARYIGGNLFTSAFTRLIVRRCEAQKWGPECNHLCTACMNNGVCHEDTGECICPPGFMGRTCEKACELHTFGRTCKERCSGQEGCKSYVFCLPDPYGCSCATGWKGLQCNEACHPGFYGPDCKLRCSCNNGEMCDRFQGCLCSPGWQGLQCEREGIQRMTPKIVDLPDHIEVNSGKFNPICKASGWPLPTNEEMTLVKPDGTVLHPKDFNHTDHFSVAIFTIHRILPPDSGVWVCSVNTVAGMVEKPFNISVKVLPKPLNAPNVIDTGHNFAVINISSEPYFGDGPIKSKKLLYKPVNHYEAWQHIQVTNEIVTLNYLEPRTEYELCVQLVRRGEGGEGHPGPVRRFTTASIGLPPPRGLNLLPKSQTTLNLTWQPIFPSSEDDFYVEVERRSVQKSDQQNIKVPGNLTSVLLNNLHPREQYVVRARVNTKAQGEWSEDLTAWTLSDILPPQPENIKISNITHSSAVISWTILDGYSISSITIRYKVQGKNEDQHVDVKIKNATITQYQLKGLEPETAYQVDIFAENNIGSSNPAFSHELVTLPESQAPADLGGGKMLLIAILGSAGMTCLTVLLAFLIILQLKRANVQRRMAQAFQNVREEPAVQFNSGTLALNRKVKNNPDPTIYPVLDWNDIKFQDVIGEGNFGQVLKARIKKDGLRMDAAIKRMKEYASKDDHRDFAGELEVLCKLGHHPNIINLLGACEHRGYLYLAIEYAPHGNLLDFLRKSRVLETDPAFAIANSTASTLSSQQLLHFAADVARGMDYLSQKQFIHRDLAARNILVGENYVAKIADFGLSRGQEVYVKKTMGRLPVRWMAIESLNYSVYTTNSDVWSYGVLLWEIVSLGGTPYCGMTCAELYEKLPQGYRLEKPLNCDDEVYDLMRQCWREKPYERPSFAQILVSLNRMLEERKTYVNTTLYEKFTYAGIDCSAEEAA

[4] = target: Angiopoietin-1 receptor (Homo sapiens) (UniProt Q02763); settings: at 10 µM
[5] = target: High affinity nerve growth factor receptor (Homo sapiens) (UniProt P04629); settings: at 1 µM
High affinity nerve growth factor receptor (Homo sapiens), sequence (P04629 33-796 limits assumed): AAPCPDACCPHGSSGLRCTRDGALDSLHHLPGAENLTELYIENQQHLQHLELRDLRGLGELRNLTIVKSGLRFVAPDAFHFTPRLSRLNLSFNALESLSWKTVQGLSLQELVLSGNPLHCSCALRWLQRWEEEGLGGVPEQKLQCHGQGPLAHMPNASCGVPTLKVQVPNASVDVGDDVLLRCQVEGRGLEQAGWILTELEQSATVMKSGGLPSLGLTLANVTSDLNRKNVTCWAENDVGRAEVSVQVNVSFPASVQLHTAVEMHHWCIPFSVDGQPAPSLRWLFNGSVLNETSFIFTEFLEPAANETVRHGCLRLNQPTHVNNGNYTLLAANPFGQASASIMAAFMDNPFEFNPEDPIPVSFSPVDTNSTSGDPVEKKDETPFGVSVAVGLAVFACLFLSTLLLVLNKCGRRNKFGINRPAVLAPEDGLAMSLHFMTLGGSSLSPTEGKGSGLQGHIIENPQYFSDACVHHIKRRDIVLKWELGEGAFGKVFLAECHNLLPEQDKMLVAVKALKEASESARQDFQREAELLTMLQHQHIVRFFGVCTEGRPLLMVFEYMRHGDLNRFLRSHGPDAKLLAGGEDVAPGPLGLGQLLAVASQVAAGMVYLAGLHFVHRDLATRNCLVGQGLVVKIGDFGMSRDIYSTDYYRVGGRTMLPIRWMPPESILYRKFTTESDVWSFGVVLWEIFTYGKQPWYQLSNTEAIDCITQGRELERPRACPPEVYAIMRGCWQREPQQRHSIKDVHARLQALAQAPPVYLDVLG

[6] = target: High affinity nerve growth factor receptor (Homo sapiens) (UniProt P04629); settings: at 10 µM
[7] = target: BDNF/NT-3 growth factors receptor (Homo sapiens) (UniProt Q16620); settings: at 1 µM
BDNF/NT-3 growth factors receptor (Homo sapiens), sequence (Q16620 32-822 limits assumed): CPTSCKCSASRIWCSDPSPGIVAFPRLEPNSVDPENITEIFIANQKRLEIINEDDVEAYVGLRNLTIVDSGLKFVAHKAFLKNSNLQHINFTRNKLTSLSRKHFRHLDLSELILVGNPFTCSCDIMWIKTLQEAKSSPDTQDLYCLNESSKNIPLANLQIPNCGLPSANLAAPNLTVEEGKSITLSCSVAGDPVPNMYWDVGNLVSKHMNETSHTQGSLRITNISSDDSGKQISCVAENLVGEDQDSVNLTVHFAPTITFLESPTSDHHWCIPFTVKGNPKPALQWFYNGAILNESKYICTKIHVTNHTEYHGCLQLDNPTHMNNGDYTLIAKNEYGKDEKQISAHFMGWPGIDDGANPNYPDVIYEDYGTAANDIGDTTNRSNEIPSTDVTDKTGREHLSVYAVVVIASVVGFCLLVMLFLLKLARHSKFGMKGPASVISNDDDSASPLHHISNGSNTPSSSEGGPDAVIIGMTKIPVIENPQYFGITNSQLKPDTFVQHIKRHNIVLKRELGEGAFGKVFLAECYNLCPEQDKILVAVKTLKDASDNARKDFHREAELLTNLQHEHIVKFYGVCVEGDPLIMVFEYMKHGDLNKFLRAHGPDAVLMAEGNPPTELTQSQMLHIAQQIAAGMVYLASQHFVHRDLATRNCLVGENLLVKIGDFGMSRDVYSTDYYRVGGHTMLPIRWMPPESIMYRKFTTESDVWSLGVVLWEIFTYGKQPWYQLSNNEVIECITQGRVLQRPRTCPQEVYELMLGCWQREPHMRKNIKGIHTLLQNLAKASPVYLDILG

[8] = target: BDNF/NT-3 growth factors receptor (Homo sapiens) (UniProt Q16620); settings: at 10 µM
[9] = target: T2, Tyrosine-protein kinase TXK (Homo sapiens) (UniProt P42681); settings: at 1 µM
T2 sequence (whole entry): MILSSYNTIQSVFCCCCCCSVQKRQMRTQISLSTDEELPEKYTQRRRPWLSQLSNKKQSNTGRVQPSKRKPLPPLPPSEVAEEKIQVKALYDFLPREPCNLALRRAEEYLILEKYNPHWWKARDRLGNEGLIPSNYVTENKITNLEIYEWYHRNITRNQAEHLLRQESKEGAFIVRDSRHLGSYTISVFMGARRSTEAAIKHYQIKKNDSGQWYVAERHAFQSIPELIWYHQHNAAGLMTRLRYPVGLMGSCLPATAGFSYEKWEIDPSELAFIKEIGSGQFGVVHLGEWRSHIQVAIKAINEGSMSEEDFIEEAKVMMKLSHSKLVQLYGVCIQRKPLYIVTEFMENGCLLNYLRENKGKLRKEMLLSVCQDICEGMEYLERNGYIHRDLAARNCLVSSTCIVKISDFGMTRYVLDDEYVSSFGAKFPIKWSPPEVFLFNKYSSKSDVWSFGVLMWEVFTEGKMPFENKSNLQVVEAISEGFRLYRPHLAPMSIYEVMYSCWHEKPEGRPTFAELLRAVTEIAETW

[10] = target: T2, Tyrosine-protein kinase TXK (Homo sapiens); settings: at 10 µM

Row | Structure (SMILES) | residual activity [1] | residual activity [2] | residual activity [3] | residual activity [4] | residual activity [5] | residual activity [6] | residual activity [7] | residual activity [8] | residual activity [9] | residual activity [10]
1 | CCn1cnc2c(Nc3cccc(Cl)c3)nc(N[C@@H]3CCCC[C@@H]3N)nc21 | 39% | 7% | 83% | 42% | 12% | 1% | 15% | 0% | 52% | 10%
2 | CC(C)(C)c1cc(C=C(C#N)C#N)cc(Br)c1O | – | 103% | 114% | 101% | – | – | 117% | 134% | 112% | 104%
3 | O=C1NC(=O)c2c1c1c3ccccc3n3c1c1c2c2ccccc2n1C1CCC3O1 | 66% | 76% | – | – | 12% | 3% | 19% | 14% | 71% | 81%
4 | CCc1nc(-c2ccc(OC)cc2)[nH]c1-c1ccncc1 | 102% | 75% | 111% | 106% | – | – | 113% | 107% | 100% | –
5 | C[S+]([O-])c1ccc(-c2nc(-c3ccc(F)cc3)c(-c3ccncc3)[nH]2)cc1 (configuration not stated) | 94% | 89% | 102% | 62% | 121% | 115% | 94% | 104% | 77% | 42%
6 | COc1ccc2c(c[n+](C)c3c4cc5c(cc4ccc23)OCO5)c1OC | 86% | 66% | 12% | 3% | – | – | – | 81% | 94% | 59%
7 | CN[C@@H]1C[C@H]2O[C@@](C)([C@@H]1OC)n1c3ccccc3c3c4c(c5c6ccccc6n2c5c31)C(=O)NC4 | – | – | – | – | – | – | 29% | -12% | – | –
8 | O=C1c2ccccc2-c2nc3nnnn3nc21 | – | – | 75% | 20% | – | – | 123% | 119% | 103% | 73%
9 | O=C1Nc2ccc3ncsc3c2/C1=C/c1c[nH]cn1 | 91% | 42% | 67% | 22% | 3% | -1% | 19% | -11% | 82% | 30%
10 | N/C(=N\[N+](=O)[O-])N/N=C\c1ccc(-c2cccc([N+](=O)[O-])c2)o1 | – | – | 90% | 92% | 91% | 91% | – | – | – | 80%
